Compound activity from PubChem BioAssay.
Pf growth 48h – inhibits P. falciparum growth in the first generation, 48 h | P. falciparum luciferase growth in erythrocytes, 48 h | Potency, µM (doses to about 28.7 µM), hits mostly inhibitors | hit rate 5.9% among 310,000
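Erythrocytes infected with P. falciparum carrying an integrated firefly luciferase reporter (2% hematocrit, 0.1% parasitemia final) were exposed to compounds in RPMI 1640 with 0.5% Albumax at 37 C, 5% CO2. Growth inhibition was scored as reduced luminescence.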
AmpC detergent – AmpC beta-lactamase inhibition with detergent present | P00811 | AmpC hydrolysis of nitrocefin, absorbance 480 nm, 0.01% Triton | Potency, µM (titrated, usually from 114 µM), most hits filed as inhibitors | hit rate 0.041% among 370,000 | AID 485294; further: nearly all actives have a fitted effect of over 25% in size
Target sequence (P00811 whole entry, looked up): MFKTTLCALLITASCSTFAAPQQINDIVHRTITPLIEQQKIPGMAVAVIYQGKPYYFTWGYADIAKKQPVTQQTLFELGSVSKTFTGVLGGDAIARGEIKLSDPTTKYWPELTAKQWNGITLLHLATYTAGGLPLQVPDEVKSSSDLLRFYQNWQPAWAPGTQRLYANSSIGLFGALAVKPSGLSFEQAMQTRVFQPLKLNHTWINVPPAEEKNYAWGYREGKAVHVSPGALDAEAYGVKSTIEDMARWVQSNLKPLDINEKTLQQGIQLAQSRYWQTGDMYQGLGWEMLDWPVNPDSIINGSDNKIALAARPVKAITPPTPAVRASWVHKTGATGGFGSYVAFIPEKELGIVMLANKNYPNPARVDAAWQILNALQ
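20 mM phosphate pH 7.0 + 0.01% (detergent screen) or 0.0001% Triton X-100; 5.3 nM AmpC reagent; cpd preinc 15 min RT; nitrocefin (800 uM stock) to start; A480 q20 s × 4 min; Activity was normalised to no-enzyme and no-compound control wells.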
AmpC no deterg – blocks E. coli AmpC beta-lactamase in detergent-free assay | P00811 | AmpC nitrocefin hydrolysis, absorbance 480 nm, 0.0001% Triton | Potency, µM (highest dose often 57.1 µM), most hits filed as inhibitors | hit rate 0.52% among 330,000; further: nearly all actives have a fitted effect of over 20% in size
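AmpC (5.3 nM in the dispensed reagent) in 20 mM phosphate pH 7.0 with 0.01% (detergent screen) or 0.0001% Triton X-100 was preincubated with compounds for 15 min at room temperature. Nitrocefin was then added from an 800 uM solution, and hydrolysis was followed at 480 nm.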
SARS PLpro yeast – blocks SARS-CoV papain-like protease in a yeast assay; S. cerevisiae expressing SARS-CoV PLpro, growth rescue; Potency, µM (top dose mostly 32.9 µM), most hits filed as activators; hit rate 0.19% among 330,000; AID 485353; calls by dose curve; further: nearly all actives have a fitted effect of over 55% in size
Sm TGR inh – inhibitors of Schistosoma mansoni thioredoxin glutathione reductase; Q962Y6; Potency, µM (series often up to 114 µM), usual class: inhibitors; hit rate 3% among 360,000; purified TGR, DTNB reduction, TNB absorbance 405 nm; further: nearly all actives have a fitted effect of over 60% in size
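TGR 20 nM + NADPH 100 uM (dispensed conc.), cpd preinc 15 min RT; start with NADPH (500 uM addition) then DTNB (15 mM addition). Kinetic TNB absorbance, 405 nm filter. Four-parameter Hill fit across titration.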
Pf growth 96h – inhibits malaria parasite growth, 96 h | P. falciparum luciferase reporter growth, 96 h | Potency, µM (highest dose often 28.7 µM), actives largely listed as inhibitors | hit rate 6.9% among 320,000 | AID 504834
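Erythrocytes infected with luciferase-expressing P. falciparum were dispensed at 2% hematocrit and 0.05% parasitemia (final), then incubated with compounds 96 hours at 37 C in 5% CO2. Luminescence after detection reagent addition reported growth.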
Hits are given with their value; i = inactive; ? = inconclusive; nt = no result given. Most compounds without a hit are left out; they make up all but 12% or so of the library. Unless noted, the call rests on the fitted dose curve; in most records, active means well fitted curve in the direction sought with a large enough effect; inconclusive means small, poorly fitted or top-dose-only effect, or another doubt; inactive means no such curve, though single readings can be large; an effect the other way counts as inactive or inconclusive.

SMILES	Pf growth 48h	AmpC detergent	AmpC no deterg	SARS PLpro yeast	Sm TGR inh	Pf growth 96h
CCOC(=O)C1=C(CC)Nc2ccccc2N=C1NC(=O)Nc1ccc(Cl)c(Cl)c1	nt	i	i	i	i	2.6µM
CC(=C1C(=O)c2ccccc2C1=O)N1CCC(C(N)=O)(N2CCCCC2)CC1	i	?	i	i	32µM	nt
Cc1nnc(SCC(=O)N(C)C2CCCCC2)s1	i	i	i	i	i	i
Cc1ccc(C(=O)N/N=C\c2sccc2C)cn1	i	i	i	i	i	?
CN(CC(O)COc1ccc(OCC(O)CN(C)C2CCCCC2)cc1)C1CCCCC1 (stereo not drawn)	?	i	nt	nt	i	i
CCOC(=O)c1[nH]c(=O)[nH]c1CSc1nc(C)cc(C)n1	?	i	i	i	35µM	nt
COc1cc2cc(C(c3nnnn3C3CCCC3)N3CCCCCC3)c(=O)[nH]c2cc1OC (stereo not drawn)	?	i	i	i	35µM	i
CC(=O)Nc1ccc(NC(=O)C2CCN(c3ccc(C(F)(F)F)cn3)CC2)cc1	i	i	i	i	nt	i
C/C(=N\NC(=O)c1ccc(Cl)cc1)c1ccc(Br)s1	7.4µM	i	i	i	i	2.6µM
O=C(CSc1nc2ncc(Cl)cc2[nH]1)c1ccc2c(c1)OCO2	?	i	i	i	i	i
C=C(C)c1cccc(C(C)(C)NC(=O)N2CCOCC2)c1	i	?	i	i	?	nt
COc1cc(Cl)c(C)cc1NC(=O)c1cnc(N2CCCCC2)c2ccccc12	nt	i	nt	nt	i	nt
COC(=O)c1ccc(NC(=O)CN2CCN(c3ccccc3C)CC2)cc1	i	i	i	i	i	9.3µM
O=C(Nc1ccc2nn(-c3ccccc3)nc2c1)c1ccc(-c2cccc(Cl)c2)o1	nt	i	nt	nt	8.91µM	nt
Cc1ccc(-c2csc(=Nc3ccccc3)n2Cc2ccc3c(c2)OCO3)cc1	nt	i	nt	nt	i	nt
COc1ccc(-c2cc(C(=O)N3CC(C)CC(C)C3)c3ccccc3n2)cc1 (stereo not drawn)	2.94µM	i	i	i	i	3.7µM
CCCCN(C)CCNC(=O)c1cc(=O)[nH]c2ccc(S(=O)(=O)N3CCCCCC3)cc12	nt	i	nt	nt	i	nt
COc1ccc([C@@H]2CC=C(C(=O)O)[C@H](c3ccc(F)cc3)N2S(=O)(=O)c2ccc(C)cc2)cc1OC	?	?	i	i	i	10µM
Cc1ccc2c(c1C)OC(=O)CC2(C)C	i	i	i	i	i	i
CS/C(=C\[N+](=O)[O-])Nc1ccc(F)cc1	?	i	nt	nt	0.25µM	i
CCOc1ccc(OCc2ccc(C(=O)OCc3ccccn3)o2)cc1	i	i	i	i	i	10.4µM
CCC(=O)N1CCc2cc(OC)c(OC)cc2C1COc1ccccc1OC (stereo not drawn)	?	i	i	i	i	i
NS(=O)(=O)c1ccc(N2N=C(c3ccc(Br)cc3)CC2c2ccc(F)cc2)cc1 (stereo not drawn)	?	i	5.6µM	i	i	?
CCOC(=O)C1=C(C)N=c2s/c(=C\c3ccc(OC(C)=O)c(OCC)c3)c(=O)n2C1/C=C/c1ccccc1 (stereo not drawn)	10µM	i	i	i	i	i
Cc1ccc(Nc2nc3ccc(Cl)cc3n3cnnc23)cc1F	10.4µM	i	i	i	i	?
CSc1scc2c1-c1nc(SCC(=O)C(C)(C)C)ncc1CC2	9.3µM	i	i	i	i	9.3µM
C=C(C)COc1ccc(-c2[nH]ncc2Oc2ccc(OC)cc2)c(O)c1	?	i	i	i	i	?
COc1ccc(-n2nc(C(=O)NCC(=O)Nc3cc(OC)ccc3OC)c3ccccc3c2=O)cc1	3.3µM	?	i	i	i	?
Cc1sc2ncn(CC(=O)NCCCC(=O)N3CCCCC3)c(=O)c2c1C	i	i	i	i	i	i
O=C(/C=C/c1ccc(Cl)cc1)N1CCN(Cc2ccccc2)CC1	nt	i	i	i	i	?
